Screens (PubChem)
JMJD2A Tudor inh: blocks the human JMJD2A Tudor domain; O75164; AlphaScreen JMJD2A-Tudor / H3K4me3 peptide binding; Potency, µM (top dose mostly 114 µM), most hits filed as inhibitors; hit rate 4.4% among 390,000; AID 504339; also: nearly all actives have a fitted effect of over 50% in size
BAZ2B block: BAZ2B (human) inhibition. Q9UIF8. AID 504333. hit rate 4.4% among 360,000. Potency, µM (series often up to 114 µM), usual class: inhibitors. AlphaScreen BAZ2B-H3K14Ac peptide displacement; also: nearly all actives have a fitted effect of over 60% in size
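BAZ2B (50 nM) with biotin-H3(5-23)K14Ac peptide (50 nM) in PBS pH 7.4, 0.01% Tween-20, preformed 30 min, then compound 30 min at room temperature; top concentration 110uM. AlphaScreen streptavidin donor/nickel chelate acceptor beads (10 ug/mL final), 20 min dark, signal read.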
G9a block: inhibitors of human histone lysine methyltransferase G9a. G9a H3K9 monomethylation, AlphaScreen, 2 h. Potency, µM (doses to about 102 µM), usual class: inhibitors. hit rate 8.8% among 350,000. AID 504332; also: nearly all actives have a fitted effect of over 75% in size
Target sequence (Q96KQ7 913-1193 limits assumed): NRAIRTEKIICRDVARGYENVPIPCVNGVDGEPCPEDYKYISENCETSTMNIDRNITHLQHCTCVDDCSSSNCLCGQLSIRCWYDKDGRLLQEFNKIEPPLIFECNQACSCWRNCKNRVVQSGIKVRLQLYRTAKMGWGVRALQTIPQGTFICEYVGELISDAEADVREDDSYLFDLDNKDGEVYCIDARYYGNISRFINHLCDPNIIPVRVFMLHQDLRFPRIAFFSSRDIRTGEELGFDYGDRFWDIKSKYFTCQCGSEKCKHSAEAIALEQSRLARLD
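G9a (20 nM) was preincubated 15 min with compound, then reacted 2 h at room temperature with 500 nM biotin-H3K9 peptide and 20 µM SAM. Monomethyl-H3K9 detected by AlphaScreen using anti-H3K9me1 antibody.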
GLS inh: inhibitors of human glutaminase (GLS). Potency, µM (highest dose often 45.5 µM), actives largely listed as inhibitors. GLS enzymatic activity, qHTS titration. O94925. AID 624170. hit rate 0.21% among 410,000
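hKGA; 45 mM KH2PO4 pH 8.2 + 0.02% Tween-20; cpd via pin tool; 1 mM Gln soln; GluOx/HRP/Amplex Red; RT 30 min; fluor. t0 & final.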
HP1b chromo inh: inhibitors of HP1-beta chromodomain binding to methylated histone tails. Potency, µM (doses to about 114 µM), actives largely listed as inhibitors. AlphaScreen HP1-beta / biotin-H3K9me3 peptide binding. hit rate 0.56% among 390,000. P83916; also: nearly all actives have a fitted effect of over 70% in size
Target sequence (P83916 whole entry, looked up): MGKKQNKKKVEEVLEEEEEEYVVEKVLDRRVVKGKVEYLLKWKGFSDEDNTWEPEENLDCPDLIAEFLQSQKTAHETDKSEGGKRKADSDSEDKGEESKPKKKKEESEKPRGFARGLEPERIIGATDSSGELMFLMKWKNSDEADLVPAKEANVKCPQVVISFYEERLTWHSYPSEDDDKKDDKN
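Compound inhibition of the preformed complex between 50 nM HP1-beta and 50 nM biotinylated H3K9me3 peptide was read by AlphaScreen. Buffer was PBS pH 7.4 with 0.01% Tween-20. Incubations ran 30 min at room temperature, with 10 ug/mL donor/acceptor beads.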
A number is an active result; 0 = inactive; ? = inconclusive; - = no result shown; [ ] = dose if it differs, or a comment. Rows were chosen to be rich in hits. Some 10% of all compounds tested hit in one or more screens of this group. Calls follow the shape of the dose curve; as a rule, active = well fitted curve in the direction sought with a large enough effect; inconclusive = small, poorly fitted or top-dose-only effect, or another doubt; inactive = no such curve, though single readings can be large; an effect the other way counts as inactive or inconclusive.

SMILES	JMJD2A Tudor inh	BAZ2B block	G9a block	GLS inh	HP1b chromo inh
CCOc1ccc(C2C(C#N)=C(N)SC(N)=C2C#N)cc1OC	-	?	8.91µM	-	-
COc1ccc(Cl)cc1NC(=O)c1cc(C)nc2c1c(C)nn2-c1ccccc1	0	0	0	0	0
COc1cc2c(cc1OC)C(COc1ccccc1OC)N(C(=O)COc1ccc(Cl)cc1)CC2 (stereo unspecified)	0	0	0	0	0
COc1ccccc1OCC(=O)N/N=C(\C)c1ccc2ccccc2c1	-	-	-	0	-
O=C1c2ccccc2C(=O)c2c(NCCCN(CCO)CCO)cccc21	40µM	28µM	45µM	0	25µM
CCOc1ccc(C2C(C#N)=C(N)SC(N)=C2C#N)cc1OCC	?	?	?	0	0
c1ccc(N2CC3COc4ccccc4C3=N2)cc1 (stereo unspecified)	0	-	-	0	-
CCOC(=O)c1ccc2nc(C)cc(Nc3ccc(OC(C)C)cc3)c2c1	0	0	0	0	0
Cc1ccc(N(Cc2cccs2)C(=O)c2ccc(OC(C)C)cc2)cc1	0	0	0	0	0
O=C(Cn1ccn(-c2ccc(F)cc2)c(=O)c1=O)Nc1ccc(F)cc1	0	0	0	0	0
CC1CC(C)(C)N(C(=O)CN2CCN(C)CC2)c2ccccc21 (stereo unspecified)	20µM	25.1µM	-	0	?
Cc1ccc(CN2CCNC(=O)C2CC(=O)N(C)C2CCCCC2)cc1 (stereo unspecified)	0	0	45µM	0	0
COc1ccccc1CN1CCCC2(CCN(S(C)(=O)=O)CC2)C1	-	-	0[12.7 µM]	-	-
CC(=O)Nc1ccc(C=NNc2ccc(S(=O)(=O)Nc3ccccc3C(=O)O)cc2[N+](=O)[O-])cc1	50.1µM	-	-	?	?
Cc1ccc(NC(=O)Cn2c(=O)n(CC3CCC(C(=O)NC(C)C)CC3)c(=O)c3sccc32)cc1 (stereo unspecified)	0	0	0	0	0
O=C(O)Cn1cc(/C=N/NC(=O)c2cc3cc(Br)ccc3o2)c2ccccc21	0	50µM	0	0	0
CCn1c(CC(=O)Nc2ccccc2OC)nnc1SCC(=O)Nc1ccccc1F	0	0	0	0	0
CCCCCNC(=O)c1ccc2c(=O)n(CCCN3CCCC3=O)c(=S)[nH]c2c1	0	0	6.31µM	0	0
Cn1c(OCC2CCCO2)nc2cc(-c3ccccc3)sc2c1=O (stereo unspecified)	-	-	-	0	-
Cc1ccc2c(c1)Sc1c(ccc3ccccc13)N2	?	39.8µM	?	0	?
CCSc1nc(=S)cc(C)[nH]1	0	0	10µM	0	0
CC(=O)O[C@@H]1C(=O)O[C@H]2[C@@H]1OC(=O)[C@@H]2OC(C)=O	-	-	-	0	-
Cc1cc(NS(=O)(=O)c2ccc(NC(=O)/C=C/c3ccco3)cc2)nc(C)n1	0	0	50µM	0	0
CC(C)Sc1nc(-c2ccccc2)cc(=O)[nH]1	0	0	35µM	0	0
O=C1CC(=O)Nc2cc(S(=O)(=O)N3CCN(c4ccc([N+](=O)[O-])cc4)CC3)ccc2N1	0	50µM	13µM	0	0
SMILES	JMJD2A Tudor inh	BAZ2B block	G9a block	GLS inh	HP1b chromo inh
O=C(O)CC1S/C(=N/N=C/c2ccc(-c3ccc(Cl)c([N+](=O)[O-])c3)o2)NC1=O (stereo unspecified)	0	0	?	0	0
N#CC1=C(N)N2C(=C(C#N)C1c1ccc(Br)cc1)Nc1ccccc12 (stereo unspecified)	0	0	10µM	0	0
CNC(=O)c1sc(=S)n(-c2ccc(OC)cc2)c1N	0	0	0	0	0
COc1ccc(-c2n[nH]c(=S)n2Cc2ccco2)cc1	14µM	0	?	0	0
O=C(Nc1cccc2cccnc12)c1ccc(Br)cc1	0	-	-	-	0
Cc1cc(C)n(CCC(=O)N=Nc2c(O)[nH]c3ccc(Br)cc23)n1	0	0	?	0	0
O=C(N/N=C/c1sc2ccccc2c1O)c1cccc2ccccc12	79.4µM	44.7µM	0	?	0
COc1ccc(N2CCN(C(=O)c3oc4ccccc4c3NC(=O)Cc3ccc(OC)c(OC)c3)CC2)cc1	?	?	28µM	0	0
Cc1ccc(NC(=O)c2ncn(CCCN3CCN(Cc4cccc5ccccc45)CC3)n2)cc1C	50µM	-	-	0	?
Oc1ccccc1/C=N/Nc1nccnc1Cl	?	35µM	0[12.7 µM]	0	0
O=C(CCCn1c(=S)[nH]c2ccccc2c1=O)N1CCOCC1	22µM	?	0	0	0
CCOc1cc(/C=N/NC(=O)CN2CCCCC2)ccc1OCc1cccc(Cl)c1	0	0	0	0	0
CC(C)CC1NC(=O)N(CC(=O)N(C)C2CCCCC2)C1=O (stereo unspecified)	0	-	-	0	0
